The record followed here is PubChem BioAssay (NCATS).

Values joined by “and” are separate entries in the source; they are usually repeats but may differ in a detail not shown here. Equal entries are not always repeated. Results filed as inconclusive are left out. Active and inactive are the calls of the source. Unless noted, the call rests on the fitted dose curve; in most records, active means well fitted curve in the direction sought with a large enough effect; inconclusive means small, poorly fitted or top-dose-only effect, or another doubt; inactive means no such curve, though single readings can be large; an effect the other way counts as inactive or inconclusive.

Assay [1] in a line: qHTS Assay for Identifying Gametocytocidal Compounds (AID 743244). Further: potency means the concentration at half of the fitted maximal effect.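 On max response: on the % scale 0 is the no-effect control and ±100 the full control effect; actives lower the fluorescent signal which means gametocytes are killed.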 The following applies: P. falciparum 3D7 stage III-V gametocytes, alamarBlue, 72 h; max response: stronger effect = lower value. The method in brief: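 Late gametocytes (III–V), P. falciparum 3D7; 72 h drug, then 24 h alamarBlue; resazurin reduction read by fluorescence.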
For orientation: In qHTS, concentration-response curves come from the screen itself.

A short description of assay [2]: qHTS profiling of the MIPE4 collection as inhibitors of Plasmodium falciparum (3D7) proliferation (AID 743344; call rule not given here;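 further: scaled between DMSO vehicle wells and 0.29 µM artemisinin as full inhibition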). The following applies: P. falciparum 3D7 in erythrocytes, SYBR Green DNA fluorescence, 72 h; at 28.5 µM (top of the series) unless noted. The method in brief: (§1)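 Erythrocytes infected with P. falciparum (0.3% parasitemia, 2.5% hematocrit) incubated with compounds 72 h at 37 C, 5% CO2. Lysis with saponin/Triton buffer containing SYBR Green I, overnight at room temperature in the dark; DNA fluorescence (485/535 nm) normalised to 0.29 uM artemisinin and DMSO.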

Assay [3] can be described thus: qHTS profiling of the MIPE4 collection as inhibitors of Plasmodium falciparum (DD2) proliferation (AID 743345; call rule not given here). The following applies: P. falciparum Dd2 in erythrocytes, SYBR Green DNA, 72 h; at 28.5 µM (top of the series) unless noted. The method, boiled down:
as §1

Assay [4] can be described thus: qHTS profiling of the MIPE4 collection as inhibitors of Plasmodium falciparum (DD2) proliferation (Rep 2) (AID 743346; call rule not given here). The following applies: P. falciparum Dd2 in erythrocytes, SYBR Green DNA, 72 h; at 28.5 µM (top of the series) unless noted. The method in brief:
as §1

Assay [5] in a line: qHTS profiling of the MIPE4 collection as inhibitors of Plasmodium falciparum (HB3) proliferation (AID 743347; call rule not given here;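 further: plate controls were DMSO vehicle wells for no effect and artemisinin wells for full effect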). The following applies: P. falciparum HB3 in erythrocytes, SYBR Green DNA, 72 h; at 28.5 µM (top of the series) unless noted. The method in brief: as §1
The nature of assay [6]: High-throughput drug toxicity screening in the BPDCN cell line Gen2.2 (AID 1224824; call rule not given here;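 further: cells exposed to compounds for 48 h before reading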). The following applies: Gen2.2 BPDCN cells; at 45.8 µM (top of the series) unless noted. The method, boiled down: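 CellTiter-Glo luminescence read after 48 h compound exposure at 37 C defines viability; percent activity set with DMSO as 100% and bortezomib (9.2 uM final) as 0%. 500 exponentially growing cells per well, RPMI plus 10% FBS.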

Assay [7] is described as follows: qHTS assay for measurement of the activity of small molecule inhibitors on Zika virus induced Caspase-3 activity in human iPSC derived neural progenitor cells (hNPCs) (AID 1224857). Further: % of control where 0% means no effect; nearly all actives have a fitted effect of over 65% in size. The method, boiled down: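 Caspase-3/7 induction by a 6-hour ZIKV infection was quantified with a luminescent Caspase-Glo 3/7 reagent incubated 30 minutes at room temperature. Compounds were preincubated with hNPCs for 1 hour; inhibition was calculated against uninfected and infected control wells.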

The nature of assay [8]: qHTS assay for measurement of the activity of small molecule inhibitors on Zika virus induced Caspase-3 activity in human astrocytoma cells (AID 1224859).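 Further: plate controls were ZIKV-infected untreated cells for no effect and uninfected cells for full effect.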 The method in brief:
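In SNB-19 cells plated at 250 cells/well and grown 16-20 h, compounds were applied 1 h before ZIKV (2 FFU/cell). Six hours later caspase-3/7 luminescence was recorded.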

Assay [9] is described as follows: qHTS Screen of the MIPE 4.0 Collection Against Ewings Sarcoma (RDES) (AID 1259252). Further: nearly all actives have a fitted effect of over 35% in size. Further: potency means the concentration at half of the fitted maximal effect. The method in brief:
(§2)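 Measured: ATP luminescence (CellTiter-Glo) 10 min after reagent addition, following 48 h drug treatment. Relative luciferase units converted to percent activity, with no-cell wells as full and DMSO wells as zero inhibition.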

The nature of assay [10]: qHTS Screen of the MIPE 4.0 Collection Against Ewings Sarcoma (TC71) (AID 1259253). Further: nearly all actives have a fitted effect of over 40% in size. Further: potency means the concentration at half of the fitted maximal effect. The method in brief:
as §2

Assay [11] can be described thus: qHTS Screen of the MIPE 4.0 Collection Against Ewings Sarcoma (EW8) (AID 1259255). Further: nearly all actives have a fitted effect of over 35% in size. Further: potency means the concentration at half of the fitted maximal effect.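 On viability: 100% = DMSO-treated cells and 0% = medium-only wells without cells.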 The method, boiled down:
as §2

Assay [12] concerns the target T1, Hexokinase-4 (Homo sapiens) + Glucokinase regulatory protein (Homo sapiens) (UniProt P35557+Q14397). As to the kind of experiment: qHTS assay for inhibitors of recombinant human GCK-GKRP interaction: Diaphorase-coupled assay (AID 743205). The method in brief:
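A kinetic fluorescence read (Ex 525/Em 590 nm, every minute for 30 minutes) tracked resorufin from a G6PDH-diaphorase coupled GCK reaction. It contained 10 nM GST-GCK, 10 nM FLAG-GKRP, 5 mM glucose, 0.4 mM ATP in Hepes pH 7.6. Normalized to with/without-enzyme DMSO controls.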

Assay [13] deals with T1, Hexokinase-4 (Homo sapiens) + Glucokinase regulatory protein (Homo sapiens). As to the kind of experiment: qHTS assay for inhibitors of recombinant human GCK-GKRP interaction: ADP-Glo assay (AID 743206).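 Further: plate controls were DMSO plus enzyme for no effect and no enzyme for full effect.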 The method, boiled down:
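GST-GCK and FLAG-GKRP (15 nM each in the dispensed mix, with 2 uM S6P) react with 0.4 mM ATP and 5 mM glucose (final) in Hepes pH 7.6 for 60 min at room temperature. ADP is measured by ADP-Glo luminescence.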

Assay [14] shares this target. Nature of the assay: qHTS assay for inhibitors of recombinant human GCK-GKRP interaction: HTRF assay (AID 743207).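 Further: 0% = DMSO with GCK present and -100% = DMSO wells lacking GCK.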 The method, boiled down:
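After 60 min equilibration at room temperature with anti-FLAG XL665 and anti-GST antibodies, FRET ratio (665/615 nm, excitation 320 nm) was read. Proteins: GST-GCK and FLAG-GKRP, each 5 nM, plus 2 uM S6P, pH 7.1 buffer; GCK-free wells define minimum signal.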

The nature of assay [15]: qHTS profiling for inhibitors of Plasmodium falciparum (3D7) proliferation (AID 743322).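 Further: infected erythrocytes exposed to compound for 72 h before lysis; 100% = DMSO vehicle wells and 0% = 0.29 µM artemisinin.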 The following applies: P. falciparum 3D7 proliferation; at 28.7 µM (top of the series) unless noted. The method, boiled down: as §1
The nature of assay [16]: qHTS profiling for inhibitors of Plasmodium falciparum (DD2) proliferation (AID 743323; call rule not given here). The following applies: lower = more inhibition; at 28.7 µM (top of the series) unless noted. The method, boiled down:
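P. falciparum Dd2-infected erythrocytes (0.3% parasitemia, 2.5% hematocrit) exposed 72 h at 37 C, 5% CO2. Lysis with SYBR Green, overnight at room temperature, fluorescence 485/535 nm; normalized to 0.29 uM artemisinin and DMSO.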

T1 sequence (P35557 whole entry, looked up): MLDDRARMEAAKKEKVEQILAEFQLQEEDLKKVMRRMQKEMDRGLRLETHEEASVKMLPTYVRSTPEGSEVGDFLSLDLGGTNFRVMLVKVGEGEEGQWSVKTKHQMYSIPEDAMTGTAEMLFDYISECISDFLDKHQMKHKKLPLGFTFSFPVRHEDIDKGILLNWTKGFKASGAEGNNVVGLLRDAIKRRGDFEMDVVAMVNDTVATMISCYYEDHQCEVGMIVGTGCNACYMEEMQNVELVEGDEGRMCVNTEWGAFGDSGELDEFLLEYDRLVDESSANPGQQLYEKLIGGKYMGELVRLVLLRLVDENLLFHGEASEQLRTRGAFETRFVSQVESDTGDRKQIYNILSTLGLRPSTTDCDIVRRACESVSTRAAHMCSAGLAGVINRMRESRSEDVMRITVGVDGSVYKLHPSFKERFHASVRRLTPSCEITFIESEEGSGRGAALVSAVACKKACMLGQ
T1 sequence (Q14397 whole entry, looked up): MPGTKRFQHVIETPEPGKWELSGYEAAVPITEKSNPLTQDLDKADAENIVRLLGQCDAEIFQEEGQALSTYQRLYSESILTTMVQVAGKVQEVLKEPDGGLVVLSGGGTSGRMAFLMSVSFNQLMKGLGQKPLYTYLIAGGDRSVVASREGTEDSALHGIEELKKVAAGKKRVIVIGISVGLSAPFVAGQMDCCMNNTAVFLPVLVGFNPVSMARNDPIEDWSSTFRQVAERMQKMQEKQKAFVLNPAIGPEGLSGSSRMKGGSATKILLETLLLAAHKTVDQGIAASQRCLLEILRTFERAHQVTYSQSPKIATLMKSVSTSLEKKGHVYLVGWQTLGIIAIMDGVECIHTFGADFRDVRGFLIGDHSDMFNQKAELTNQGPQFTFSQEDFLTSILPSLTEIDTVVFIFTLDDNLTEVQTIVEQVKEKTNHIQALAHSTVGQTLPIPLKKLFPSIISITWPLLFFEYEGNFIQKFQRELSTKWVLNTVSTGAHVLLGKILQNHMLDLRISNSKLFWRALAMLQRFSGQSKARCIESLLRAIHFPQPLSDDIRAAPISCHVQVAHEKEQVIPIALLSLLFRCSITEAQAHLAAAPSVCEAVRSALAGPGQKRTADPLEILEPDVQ

For `CCC(C)(Oc1ccc(C2(c3ccc(OC(C)(CC)C(=O)O)cc3)CCCCC2)cc1)C(=O)O` (stereo unspecified), in assay [1], the max response was 16.5% (inactive). Moreover, the parasite growth, % of DMSO control in [2] was found to be 100%. The compound also displayed a parasite growth remaining, % of DMSO control (lower = more inhibition) in [3] of 98.3%. Besides, the parasite growth, % of control (lower = inhibition) in assay [4] is 73.7%. The growth, % of control in assay [5] came to 107%. For the same compound, the cell viability, % of control (lower = more cytotoxic) in [6] was found to be 148%. Moreover, the Potency result in assay [7], in assay [8], in assay [9], in [10] and in [11] was “inactive” in each case.
Take `CCC[C@@H]1C[C@@H](C(=O)N[C@@H]([C@H]2O[C@H](SC)[C@H](O)[C@@H](O)[C@H]2O)[C@@H](C)O)N(C)C1`: in [1], the max response was -9.02% (inactive). The parasite growth, % of DMSO control in [2] came to 28.5%. The parasite growth remaining, % of DMSO control (lower = more inhibition) in assay [3] is 50.3%. Further, the parasite growth, % of control (lower = inhibition) in assay [4] was found to be 67.1%. The growth, % of control in assay [5] was 66.3%. The cell viability, % of control (lower = more cytotoxic) in assay [6] was 191%. Further, the Potency entry in [7], in assay [8], in assay [9] and in assay [11] was “inactive” throughout.
For the compound `Cc1c(OCC(F)(F)F)ccnc1CS(=O)c1nc2ccccc2[nH]1` (stereo unspecified), the result in assay [12], in [13] and in assay [14] was inactive. For the same compound, the cell viability, % of control (lower = more cytotoxic) in assay [6] was 595%. The Potency entry in assay [7] and in assay [8] was “inactive” in each case.
For `Cc1cccc(C)c1OCC(=O)N[C@@H](Cc1ccccc1)[C@@H](O)C[C@H](Cc1ccccc1)NC(=O)[C@H](C(C)C)N1CCCNC1=O`, the Potency in [1] was 11.2 µM (active) and 6.62 µM (active). For the same compound, the remaining parasite growth % (stronger effect = lower value) in assay [15] was -1.44%. The same compound yielded an activity, percent of control in assay [16] of 0.873%. This compound also displayed a parasite growth, % of DMSO control in [2] of 6.88%. Moreover, the parasite growth remaining, % of DMSO control (lower = more inhibition) in [3] was found to be 8.67%. The same compound had a parasite growth, % of control (lower = inhibition) in assay [4] of 16.3%. In assay [5], this compound showed a growth, % of control of 3.91%. The cell viability, % of control (lower = more cytotoxic) in assay [6] was determined as 28%. Moreover, the Potency result in assay [7] and in assay [8] was “inactive” each time.
For `CCCCc1ccc2nc(NC(=O)OC)[nH]c2c1`, the parasite growth, % of DMSO control in [2] came out at 49.5%. This compound also gave a parasite growth remaining, % of DMSO control (lower = more inhibition) in assay [3] of 85.9%. The parasite growth, % of control (lower = inhibition) in [4] was found to be 56.6%. The compound also showed a growth, % of control in [5] of 27.6%. In addition, in assay [6], the cell viability, % of control (lower = more cytotoxic) came out at 47.1%. The Potency entry in assay [7] and in [8] was “inactive” in each case. Also, the Potency in assay [9] is 0.0105 µM (active); in assay [10] it was 0.0187 µM (active); in assay [11], 0.0093 µM (active).
As for `CC1Cc2ccccc2N1NC(=O)c1ccc(Cl)c(S(N)(=O)=O)c1` (stereo unspecified), in [1], the max response is 1.41% (inactive) and -0.446% (inactive). In assay [5], this compound showed a growth, % of control of 48.2%. In addition, the cell viability, % of control (lower = more cytotoxic) in [6] stood at 106%. Moreover, the Potency result in assay [7] and in assay [8] was “inactive” in each case. The Potency in assay [10] was 20.9 µM (active).
For the compound `CN1CCC(=C2c3ccccc3CCc3sccc32)CC1`, the parasite growth, % of DMSO control in assay [2] is 8.53%. Also, the parasite growth remaining, % of DMSO control (lower = more inhibition) in assay [3] was 50.7%. In assay [4], this compound returned a parasite growth, % of control (lower = inhibition) of 14.9%. In [5], this compound showed a growth, % of control of 8.17%. In addition, the cell viability, % of control (lower = more cytotoxic) in assay [6] came to 93.1%. Moreover, the Potency result in [7] and in [8] was “inactive” throughout.
With `CN(c1nccc(=O)[nH]1)C1CCN(c2nc3ccccc3n2Cc2ccc(F)cc2)CC1`, in [1], the max response is 6.96% (inactive). In addition, the parasite growth, % of DMSO control in assay [2] came to 23.2%. The parasite growth remaining, % of DMSO control (lower = more inhibition) in assay [3] was found to be 81.9%. In assay [4], this compound displayed a parasite growth, % of control (lower = inhibition) of 23.1%. In assay [5], this compound yielded a growth, % of control of 17.5%. For the same compound, the cell viability, % of control (lower = more cytotoxic) in assay [6] was determined as 107%. Besides, the Potency entry in assay [7] and in [8] was “inactive” in each case. Besides, the figures for the Potency in assay [9] and in assay [10] were 13.2 µM (active) and 18.7 µM (active), respectively.
As to `Cc1nc2n(c(=O)c1CCN1CCC(c3noc4cc(F)ccc34)CC1)CCCC2`, in assay [1], the max response is 9.32% (inactive). Moreover, the cell viability, % of control (lower = more cytotoxic) in [6] is 80.6%. The Potency result in assay [7], in assay [8], in [10] and in assay [11] was “inactive” each time.
